One test deals with Klebsiella pneumoniae. The note with it: Concentration 32 ug.mL-1;; ASSAY_TEST Inhibition of Bacterial Growth; detection method Absorption (OD600); MEDIA CAMHB; plate type 384well; NBS; CORNING #3640; time 18 hr.
A further test relates to Candida albicans. The note with it: Concentration 32 ug.mL-1; ASSAY_TEST Inhibition of Fungal Growth; detection method Absorption (OD530).
In the next test the test system is Cryptococcus neoformans. The note with it: Concentration 32 ug.mL-1; ASSAY_TEST Inhibition of Fungal Growth; detection method Resazurin; Absorption (OD600-OD570); plate type 384well; NBS; CORNING #3640. A general note: Alamar Blue is a resazurin reagent that responds to reducing activity.

Measured potencies and affinities stand elsewhere.

Take `O=C(CSc1nnc2c(=O)n(Cc3ccc(F)cc3)ccn12)NC1CCCC1`: the values for the Inhibition with Klebsiella pneumoniae, with Candida albicans and in the test on Cryptococcus neoformans were 8.75%, 5.19% and -22.84%, respectively.
As for `O=C(CSc1nc2ccccc2n2cnnc12)Nc1ccc2c(c1)OCO2`, the Inhibition (commonly the relative decrease from the control value, in per cent) in the test with Klebsiella pneumoniae was 0.58%; in the test on Candida albicans, 2.55%; in the test with Cryptococcus neoformans, -24.91%.
Regarding `COc1ccc(C(=O)CSc2nnc3c(=O)n(-c4ccc(Br)cc4)ccn23)cc1`, the Inhibition is recorded as 6.12% in the test on Klebsiella pneumoniae, 4.09% in the test on Candida albicans and -7.3% in the test with Cryptococcus neoformans.
With `Cc1ccccc1Oc1nccn2c(=O)n(CC(=O)Nc3ccccc3C(F)(F)F)nc12`, the results for the Inhibition in the test on Klebsiella pneumoniae, in the test with Candida albicans and in the test with Cryptococcus neoformans were 15.23%, -0.33% and -11.87%, respectively.
In the same order, the values of `CCc1nnc2c(=O)n(CC(=O)Nc3ccc(C(C)C)cc3)c3ccccc3n12` are 15.72%, -0.82% and -28.42%.
Turning to `Cc1ccc(Sc2ccc3nn(CC(=O)Nc4ccc(F)c(Cl)c4)c(=O)n3n2)cc1`, the results for the Inhibition in the test on Klebsiella pneumoniae, in the test with Candida albicans and in the test with Cryptococcus neoformans were 6.66%, 6.36% and -7.28%, respectively.
With `O=S(=O)(c1cccn2cnnc12)N(Cc1ccccc1F)c1ccc(F)c(F)c1`, the values for the Inhibition in the test with Klebsiella pneumoniae, with Candida albicans and with Cryptococcus neoformans were 13.33%, 5.39% and -3.16%, respectively.
In the same order, the values of `C=Cc1ccc(Cn2nc3c(=O)n(-c4ccc(C)c(C)c4)ccn3c2=O)cc1` are 9.34%, 3.74% and -5.84%.
Take `COc1ccc(CN(c2ccc(F)cc2)S(=O)(=O)c2cccn3c(C)nnc23)cc1`: the values for the Inhibition with Klebsiella pneumoniae, in the test with Candida albicans and with Cryptococcus neoformans were 13.21%, 1.16% and -6.38%, respectively.
As to `O=S(=O)(c1cccn2c(SCc3c(F)cccc3Cl)nnc12)N1CCCC1`, the Inhibition with Klebsiella pneumoniae is 5.57%; in the test with Candida albicans, -0.64%; with Cryptococcus neoformans, -6.69%.
For `COc1ccc(N(Cc2cccc(Cl)c2)S(=O)(=O)c2ccc3nnc(C)n3c2)cc1` the same measures were 12.69%, 5% and -5.62%.
Consider `O=C(Cn1nc2ccc(SCc3ccc(Cl)cc3)nn2c1=O)NCc1ccc2c(c1)OCO2`, for which the Inhibition in the test on Klebsiella pneumoniae is recorded as -1.27%; with Candida albicans it was 13.27%; in the test on Cryptococcus neoformans it was -15.83%.
For `COc1cccc(-n2ccn3c(SCC(=O)Nc4ccc(C(C)C)cc4)nnc3c2=O)c1` the same measures were -7.28%, 18.36% and -10.59%.
For `CCCCN(CC)c1ccc2nnc(CCc3nc(-c4ccc5c(c4)OCO5)no3)n2n1`, the results for the Inhibition with Klebsiella pneumoniae, in the test with Candida albicans and with Cryptococcus neoformans were 3.82%, 3.29% and -4.25%, respectively.
For `Cc1ccc(NC(=O)Cn2nc3c(SC4CCCCC4)nccn3c2=O)cc1F` the same measures were 13.26%, -0.51% and -26.18%.
In the same order, the values of `COc1ccccc1-n1ccn2c(=O)n(Cc3ccc(F)cc3Cl)nc2c1=O` are 1.73%, 3.67% and -6.11%.
Turning to `COc1cc(NC(=O)Cn2nc3c(N4CCCC(C)C4)nccn3c2=O)cc(OC)c1` (centres undefined), the Inhibition with Klebsiella pneumoniae was 5.76%; in the test with Candida albicans it was 3.21%; in the test with Cryptococcus neoformans it was -46.51%.
Take `CSc1cccc(NC(=O)Cn2nc3c(Sc4ccccc4)nccn3c2=O)c1`: the Inhibition in the test on Klebsiella pneumoniae was 1.1%; in the test on Candida albicans it was 18.38%; with Cryptococcus neoformans it was -12.89%.
For `COc1cc(OC)c(NC(=O)Cn2nc3ccc(Sc4cccc(F)c4)nn3c2=O)cc1Cl` the same measures were 2.02%, 6.91% and -5.99%.
In the case of `CCC(C)NC(=O)CSc1nnc2c(=O)n(Cc3ccc(F)cc3)ccn12` (centres undefined), the Inhibition in the test on Klebsiella pneumoniae is 6.96%; in the test with Candida albicans, 1.05%; in the test with Cryptococcus neoformans it was -22.53%.
For `Cc1cc2nn(CC(=O)Nc3ccccc3F)c(=O)n2c(Nc2ccc(C)c(F)c2)n1`, the Inhibition is listed as 4.36% in the test with Klebsiella pneumoniae, 4.06% in the test with Candida albicans and -8.37% with Cryptococcus neoformans.
Consider `Cc1nnc2c(=O)n(CC(=O)Nc3ccc(F)cc3F)c3ccccc3n12`, for which the Inhibition in the test with Klebsiella pneumoniae is listed as 12.43%; in the test with Candida albicans, -0.68%; with Cryptococcus neoformans, -30.11%.
In the same order, the values of `CCOc1ccc(-n2ccn3c(SCC(=O)c4ccc(OC)c(OC)c4)nnc3c2=O)cc1` are 7.92%, 3.75% and -6.73%.
As for `Cc1ccc(-c2cc3c4nn(CC(=O)Nc5cccc(C)c5C)c(=O)n4ccn3n2)cc1C`, the figures for the Inhibition in the test on Klebsiella pneumoniae, in the test with Candida albicans and in the test with Cryptococcus neoformans were 14.55%, 0.02% and -23.37%, respectively.
For `CC1CCN(C(=O)Cn2nc3n(Cc4ccco4)c(=O)c4sccc4n3c2=O)CC1`, the values for the Inhibition in the test on Klebsiella pneumoniae, with Candida albicans and with Cryptococcus neoformans were 6.19%, 0.21% and -13.38%, respectively.
As for `Cc1ccc(Oc2nccn3c(=O)n(CC(=O)Nc4ccc5c(c4)OCO5)nc23)cc1`, the Inhibition is given as 3.22% in the test with Klebsiella pneumoniae, -1.46% in the test on Candida albicans and -8.87% with Cryptococcus neoformans.
On to `COc1ccc(NC(=O)Cn2nc3c4c5c(sc4ncn3c2=O)CCCC5)cc1`, for which the Inhibition in the test on Klebsiella pneumoniae was 6.74%; with Candida albicans, 5.37%; with Cryptococcus neoformans, -17.73%.
In the same order, the values of `CCCCOc1ccc(-c2cc3c4nnc(SCC(=O)Nc5ccc(F)cc5)n4ccn3n2)cc1` are 3.87%, -1.37% and -16.65%.

The record behind these values is ChEMBL document CHEMBL4513146, “CO-ADD screening of Karazin Kharkiv National University (Ukraine) compounds”.
